RORgamma inh: ROR gamma (mouse) transcription inhibition; AID 2551; Drosophila S2 Gal4-RORgamma UAS-luciferase reporter, 20 h; 310,000 compounds, 5.4% hits; P51450; Potency, µM (titrated, usually from 53.6 µM), most hits filed as inhibitors; further: nearly all actives have a fitted effect of over 60% in size
Target sequence (P51450 whole entry, looked up, the tested form may be a part): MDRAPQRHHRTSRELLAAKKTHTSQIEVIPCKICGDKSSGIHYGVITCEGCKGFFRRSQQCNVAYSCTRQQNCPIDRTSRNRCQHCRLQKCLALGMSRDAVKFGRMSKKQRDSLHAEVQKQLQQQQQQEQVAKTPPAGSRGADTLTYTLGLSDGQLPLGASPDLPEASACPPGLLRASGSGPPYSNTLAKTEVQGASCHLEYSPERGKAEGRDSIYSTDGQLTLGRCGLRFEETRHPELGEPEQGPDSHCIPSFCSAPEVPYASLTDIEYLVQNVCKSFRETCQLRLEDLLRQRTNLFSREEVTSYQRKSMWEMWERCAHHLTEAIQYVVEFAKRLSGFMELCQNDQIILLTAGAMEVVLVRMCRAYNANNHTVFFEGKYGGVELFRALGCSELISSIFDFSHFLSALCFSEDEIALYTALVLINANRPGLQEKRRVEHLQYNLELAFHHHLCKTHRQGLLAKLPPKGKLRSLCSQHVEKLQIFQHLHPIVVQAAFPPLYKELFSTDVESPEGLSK
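Compounds are pin-transferred onto Drosophila Schneider cells expressing a copper-inducible Gal4–ROR gamma transactivation domain fusion. After 1 hr, copper sulfate is added to 700 uM final; luciferase is read 20 hr later.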
Gal4-VP16 FLuc: inhibits Gal4-VP16 luciferase reporter, ROR gamma counter-screen; Drosophila S2 Gal4-VP16 UAS-luciferase, luminescence, 20 h; Potency, µM (series often up to 53.6 µM), actives largely listed as inhibitors; 310,000 compounds, 3.5% hits; AID 2546;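 further: Gal4-VP16 expression switched on by copper sulfate through the metallothionein promoter; nearly all actives have a fitted effect of over 50% in size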
ELG1 DNA repair: ELG1-dependent DNA repair inhibition | 330,000 compounds, 2.3% hits | HEK293T ELG1-luciferase reporter, luminescence, 16 h; DNA damage induced by 5-fluorouridine | Potency, µM (titrated, usually from 46.1 µM), hits mostly inhibitors; further: nearly all actives have a fitted effect of over 55% in size
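DMSO vehicle served as the neutral condition. Each well held 2,000 cells given 5-fluorouridine plus compound; after 16 hr at 37 °C/5% CO2, ONE-Glo was added and luciferase measured 30 min later.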
TSHR antagonist: human thyrotropin receptor antagonism. activity change, negative = inhibition, % at 11.5 µM. 330,000 compounds, 0.2% hits. P16473. AID 504810. TSHR-expressing cells, TSH-stimulated cAMP HTRF, 2 h; active compounds read low;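 active means activity change below a set negative limit, meaning inhibition stronger than a set level, cut at about -70% in these data; inconclusive means activity change between two set negative limits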
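Antagonism was scored as loss of TSH-driven cAMP in TSHR cells, stimulated with 4nM TSH (EC80) for 2 hours at 37 deg C and detected by homogeneous HTRF competition immunoassay.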
B2AR arrestin: recruits beta-arrestin to the human beta2-adrenergic receptor | P07550 | beta-arrestin recruitment to beta2AR, cell-based reporter | Potency, µM (top dose mostly 46.1 µM), hits mostly activators | 330,000 compounds, 0.02% hits | AID 492947; further: nearly all actives have a fitted effect of over 65% in size
Each line names hits and unclear results; the compound was inactive in the other large screens. Compounds with a hit are over-represented: about 7.5% of the library has one in this group of screens. Unless noted, the call rests on the fitted dose curve; in most records, active means well fitted curve in the direction sought with a large enough effect; inconclusive means small, poorly fitted or top-dose-only effect, or another doubt; inactive means no such curve, though single readings can be large; an effect the other way counts as inactive or inconclusive.

Cc1nc(N2CCCCC2)sc1C(=O)c1ccc(Cl)c([N+](=O)[O-])c1	ELG1 DNA repair 18µM
Cc1ccc(C)c(-c2csc(NC(=O)c3cnccn3)n2)c1	RORgamma inh 0.501µM, Gal4-VP16 FLuc 1.26µM, ELG1 DNA repair inconclusive
CSc1nc(-c2ccco2)cc(-c2ccccc2)c1C#N	RORgamma inh 15.8µM, Gal4-VP16 FLuc inconclusive
COC1=CC(=O)c2ccccc2C1=O	ELG1 DNA repair 18µM (no result: RORgamma inh, Gal4-VP16 FLuc)
CCOc1ccc(N(CC(=O)OC)S(=O)(=O)c2ccc3c(c2)n(C)c(=O)c(=O)n3C)cc1	none
c1ccc(CNc2oc(-c3ccccc3)nc2-c2ccccc2)cc1	none (no result: ELG1 DNA repair, TSHR antagonist, B2AR arrestin)
C/C(=N\OCC(=O)N/N=C/c1ccccc1O)c1cccs1	RORgamma inh 1.1µM, Gal4-VP16 FLuc 2.2µM
CSc1nc(-c2ccco2)cc(C(F)(F)F)c1C#N	none
COc1ccc(C2c3ccc(O)cc3Oc3ncn4nc(-c5cccnc5)nc4c32)cc1OC (centres undefined)	ELG1 DNA repair 10.3µM
CS(=O)(=O)c1cnc2c(-c3ccc(F)cc3)cnn2c1N	RORgamma inh 11µM, ELG1 DNA repair inconclusive
Oc1ccc(-c2cc(-c3ccc(O)cc3)nc(-c3ccccc3)n2)cc1	none
NNc1nc(N)c2c(n1)-c1ccccc1CC21CCCC1	RORgamma inh 17.8µM, Gal4-VP16 FLuc inconclusive, ELG1 DNA repair inconclusive
O=C(Nc1cccc(C(F)(F)F)c1)Nc1ccc(N2CCCC2)c(S(=O)(=O)Nc2ccccc2Cl)c1	RORgamma inh inconclusive, Gal4-VP16 FLuc 11.2µM, ELG1 DNA repair inconclusive
Cn1c(=O)c(-c2cccs2)nc2cnc(Oc3ccccc3)nc21	none (no result: ELG1 DNA repair, TSHR antagonist, B2AR arrestin)
Cc1ccccc1-c1ccc(/C=C2/SC(N3CCOCC3)=NC2=O)o1	ELG1 DNA repair 8.2µM
N#CCC(=O)Nc1ccc(C(=O)OCC(=O)NC(=O)NCc2ccco2)cc1	none (no result: RORgamma inh, Gal4-VP16 FLuc)
CCN(CC)c1ccc(NC(=O)/C=C\c2ccccc2Cl)cc1	ELG1 DNA repair inconclusive
CN(C)C(=O)c1nc2ccc(Cl)cn2c1CN1CCCC(OCc2ccccc2)C1 (centres undefined)	ELG1 DNA repair inconclusive
CCOC(=O)c1ccc(NC(=O)CSc2nnc(CCc3ccc(C)o3)n2-c2ccccc2)cc1	RORgamma inh inconclusive, Gal4-VP16 FLuc 14µM
CCCCCC/C=C/c1ccc(C2C3C=CCC(C)C3C(=O)N2Cc2ccccc2)c(F)c1 (centres undefined)	none (no result: ELG1 DNA repair, TSHR antagonist, B2AR arrestin)
Cn1c(-c2ccccc2)cnc1N	RORgamma inh 12.6µM
O=C(NO)c1ccccc1	none (no result: ELG1 DNA repair, TSHR antagonist, B2AR arrestin)
Cc1ccc(N=C2NC(=O)/C(=C/c3cccn3C)S2)c(C)c1	RORgamma inh 10µM, ELG1 DNA repair inconclusive
O=[N+]([O-])c1ccc(N2CCN(C(=S)Nc3ccc(F)cc3)CC2)cc1	RORgamma inh inconclusive, Gal4-VP16 FLuc inconclusive, ELG1 DNA repair inconclusive
Cc1ccc(C(=O)O/N=C/c2c(N3CCOCC3)n(C)c3ccccc23)cc1	RORgamma inh 1.12µM, Gal4-VP16 FLuc 3.55µM, ELG1 DNA repair inconclusive
O=C(CSc1nc2ccc([N+](=O)[O-])cc2[nH]1)NC1CCCCCC1	RORgamma inh inconclusive, Gal4-VP16 FLuc inconclusive, ELG1 DNA repair 16µM
CC(C)(C)OC(=O)C[C@H]1C/C=C\C[C@@H](CC(=O)N(CCO)Cc2ccccc2)C(=O)N[C@@H](c2ccccc2)COC1=O	ELG1 DNA repair inconclusive (no result: RORgamma inh, Gal4-VP16 FLuc)
Cc1ccc(S(=O)(=O)NCc2cccnc2)cc1C(=O)N1CCCC1	none
C=C1C=C(Br)C2(OCCCO2)[C@H]2OC12 (some centres undefined)	none (no result: ELG1 DNA repair, TSHR antagonist, B2AR arrestin)
CCOc1ccc(NC(=O)CSc2nc3nc(C)cc(C)n3n2)cc1	RORgamma inh inconclusive, Gal4-VP16 FLuc 11µM
S=c1[nH]nc(Cc2cccc3ccccc23)n1-c1ccccc1	RORgamma inh 3.16µM, Gal4-VP16 FLuc 7.08µM
O=c1[nH]c2ccccc2nc1C(Nc1ccccc1)c1ccccc1 (centres undefined)	RORgamma inh inconclusive
CN(C)CCCNc1ncnc2oc(-c3ccccc3)c(-c3ccccc3)c12	ELG1 DNA repair inconclusive
CCCOc1ccc(C(=O)c2nc3c(n2O)CCCCC3)cc1	Gal4-VP16 FLuc 20µM
O=C(N/N=C\c1c[nH]c2ccccc12)c1ccc(O)cc1	RORgamma inh 6.31µM
Cc1cnc(CNc2cc(-c3cccc(C#N)c3)ncn2)cn1	none (no result: ELG1 DNA repair, TSHR antagonist, B2AR arrestin)
CCc1cc(=O)oc2c(C)c(OCC(=O)NCCCn3ccnc3)ccc12	none
CC(C)c1ccc(NC(=O)N2CCCC2C(=O)Nc2ccc(-n3cnnn3)cc2)cc1 (centres undefined)	none
Cn1c(SCC(=O)NCC2CCCO2)nc2c(c1=O)SCC2 (centres undefined)	none
NS(=O)(=O)c1ccc(N/C=C\C(=O)c2ccc(F)cc2)cc1	Gal4-VP16 FLuc inconclusive, ELG1 DNA repair inconclusive
COc1ccc(-c2[nH]ncc2CN2CCN(Cc3cccs3)CC2)cc1F	ELG1 DNA repair 21µM
CCCC[C@H](O)c1ccccc1	none (no result: ELG1 DNA repair, TSHR antagonist, B2AR arrestin)
NC(=S)Nc1cc2ccccc2c2ccccc12	RORgamma inh 11.2µM, Gal4-VP16 FLuc inconclusive
O=C(Nc1ccccn1)c1ccc2c(c1)OCCO2	RORgamma inh 10µM, ELG1 DNA repair inconclusive
COC(=O)NC(c1ccc(Cl)cc1)C(C(C)=O)C(=O)OC (centres undefined)	none (no result: ELG1 DNA repair, TSHR antagonist, B2AR arrestin)
Nc1nc2c([nH]c(=S)n2C2OC(CO)C(O)C2O)c(=O)[nH]1 (centres undefined)	none (no result: ELG1 DNA repair, TSHR antagonist, B2AR arrestin)
CC12C=C(/C=C/c3ccc(Br)cc3)C(C)(C1)[C@H](c1ccc(Br)cc1)CC2=O (some centres undefined)	none (no result: ELG1 DNA repair, TSHR antagonist, B2AR arrestin)
CC(=O)N1CCN(CC(=O)Nc2ccc([N+](=O)[O-])cc2Br)CC1	RORgamma inh inconclusive
CCOC(=O)N1CCC(NS(=O)(=O)c2ccc3c(c2)CCN3C(C)=O)CC1	ELG1 DNA repair 18µM
CN(C)/C=N/C(=S)Nc1ccccc1	RORgamma inh 15.8µM, ELG1 DNA repair inconclusive
O=C(NC(=S)Nc1ccccc1Br)c1cccnc1	RORgamma inh 10µM, Gal4-VP16 FLuc 18µM, ELG1 DNA repair inconclusive
Cc1cc(C(=O)Nc2cc(Br)ccc2O)on1	none
O=C(c1ccc(CSc2nc3ccncc3[nH]2)cc1)N1CCN(c2cccc(Cl)c2)CC1	RORgamma inh inconclusive, Gal4-VP16 FLuc 11.2µM, ELG1 DNA repair 25.9µM
CN(c1ccc(C(=O)Nc2cccnc2)cc1)S(=O)(=O)c1ccccc1	RORgamma inh inconclusive
